# Source: publication PMC7862700, “An all-to-all approach to the identification of sequence-specific readers for epigenetic DNA modifications on cytosine”
# Experiments:
# Assay in all cases: DAPPL (digital affinity profiling via proximity ligation, sequencing); 10 mM Tris-HCl pH 7.5, 50 mM NaCl, 1 mM DTT, 4% glycerol, room temperature, 30 min; GST-TFs on glutathione beads, 16-mer random dsDNA library, 0.1% formaldehyde crosslink after washing; high values mean tight binding
# [1] = biological target: T1, FEV (Homo sapiens, UniProt Q99581 1-238); conditions: protein: recombinant; tags: N-terminal GST; dsDNA, one strand shown
# T1 sequence: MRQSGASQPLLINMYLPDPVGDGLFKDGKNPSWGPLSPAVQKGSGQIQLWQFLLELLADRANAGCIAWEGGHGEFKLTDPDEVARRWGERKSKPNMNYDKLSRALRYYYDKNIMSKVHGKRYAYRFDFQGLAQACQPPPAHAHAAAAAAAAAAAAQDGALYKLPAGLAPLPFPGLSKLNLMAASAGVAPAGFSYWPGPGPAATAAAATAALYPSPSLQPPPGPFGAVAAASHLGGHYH
# Summary of the method: (§1)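 Binding signal is given per hexamer as its read frequency for a factor divided by its frequency in the tag-only sample. GST-fused human transcription factors were expressed in yeast, captured on glutathione beads, barcoded with DNA and pooled with that sample, then incubated with 200 nmole of a 16-mer random double-stranded DNA library in Tris/NaCl/DTT/glycerol buffer for 30 min at room temperature. The pools were then washed, crosslinked, proximity-ligated, amplified by PCR and sequenced on an Illumina NextSeq500.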
# [2] = biological target: ETV5 (Homo sapiens, UniProt P41161 1-510); conditions: protein: recombinant; tags: N-terminal GST; dsDNA, one strand shown
# Sequence of ETV5 (P41161 whole entry): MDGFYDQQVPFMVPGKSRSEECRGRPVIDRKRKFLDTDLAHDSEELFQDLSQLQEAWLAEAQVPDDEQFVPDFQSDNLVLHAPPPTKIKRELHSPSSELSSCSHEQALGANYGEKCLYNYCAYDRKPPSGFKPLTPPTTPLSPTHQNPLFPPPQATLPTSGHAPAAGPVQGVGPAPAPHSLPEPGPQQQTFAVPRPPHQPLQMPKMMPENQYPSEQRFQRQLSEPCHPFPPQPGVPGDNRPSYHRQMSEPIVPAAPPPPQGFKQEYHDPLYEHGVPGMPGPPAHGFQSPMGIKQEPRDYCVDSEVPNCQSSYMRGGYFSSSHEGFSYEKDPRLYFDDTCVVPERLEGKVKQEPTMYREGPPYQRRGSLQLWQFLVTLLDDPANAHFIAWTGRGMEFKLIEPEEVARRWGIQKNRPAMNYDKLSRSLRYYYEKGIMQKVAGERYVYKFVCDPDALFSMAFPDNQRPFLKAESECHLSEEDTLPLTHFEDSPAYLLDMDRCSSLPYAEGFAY
# Summary of the method: as §1
# [3] = biological target: HSF1 (Homo sapiens, UniProt Q00613 1-529); conditions: protein: recombinant; tags: N-terminal GST; chain copies: 3; dsDNA, one strand shown
# Sequence of HSF1 (Q00613 whole entry): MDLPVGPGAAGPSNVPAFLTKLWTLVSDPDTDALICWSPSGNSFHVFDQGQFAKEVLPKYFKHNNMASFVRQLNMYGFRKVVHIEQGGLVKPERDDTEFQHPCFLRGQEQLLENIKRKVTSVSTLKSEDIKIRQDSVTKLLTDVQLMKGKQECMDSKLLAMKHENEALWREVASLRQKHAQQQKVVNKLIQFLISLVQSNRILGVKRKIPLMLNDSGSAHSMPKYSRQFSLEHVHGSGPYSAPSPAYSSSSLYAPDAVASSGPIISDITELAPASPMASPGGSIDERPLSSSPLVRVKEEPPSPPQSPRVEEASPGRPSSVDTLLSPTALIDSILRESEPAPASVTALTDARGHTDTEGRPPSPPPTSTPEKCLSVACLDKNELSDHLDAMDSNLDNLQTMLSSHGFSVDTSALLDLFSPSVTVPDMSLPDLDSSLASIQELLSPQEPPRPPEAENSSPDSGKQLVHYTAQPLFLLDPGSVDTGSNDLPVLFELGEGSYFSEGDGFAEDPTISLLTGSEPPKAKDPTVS
# Summary of the method: as §1
# [4] = biological target: T2, SPIC (Homo sapiens, UniProt Q8N5J4 1-248); conditions: protein: recombinant; tags: N-terminal GST; dsDNA, one strand shown
# T2 sequence: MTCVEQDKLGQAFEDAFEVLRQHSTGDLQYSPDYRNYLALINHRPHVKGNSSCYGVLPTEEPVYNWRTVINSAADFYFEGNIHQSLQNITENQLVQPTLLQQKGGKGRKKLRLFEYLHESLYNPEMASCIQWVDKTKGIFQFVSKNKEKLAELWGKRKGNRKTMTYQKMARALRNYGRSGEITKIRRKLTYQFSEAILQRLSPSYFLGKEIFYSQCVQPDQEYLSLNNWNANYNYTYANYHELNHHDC
# Summary of the method: as §1
# [5] = biological target: ELF4 (Homo sapiens, UniProt Q99607 1-663); conditions: protein: recombinant; tags: N-terminal GST; dsDNA, one strand shown
# Sequence of ELF4 (Q99607 whole entry): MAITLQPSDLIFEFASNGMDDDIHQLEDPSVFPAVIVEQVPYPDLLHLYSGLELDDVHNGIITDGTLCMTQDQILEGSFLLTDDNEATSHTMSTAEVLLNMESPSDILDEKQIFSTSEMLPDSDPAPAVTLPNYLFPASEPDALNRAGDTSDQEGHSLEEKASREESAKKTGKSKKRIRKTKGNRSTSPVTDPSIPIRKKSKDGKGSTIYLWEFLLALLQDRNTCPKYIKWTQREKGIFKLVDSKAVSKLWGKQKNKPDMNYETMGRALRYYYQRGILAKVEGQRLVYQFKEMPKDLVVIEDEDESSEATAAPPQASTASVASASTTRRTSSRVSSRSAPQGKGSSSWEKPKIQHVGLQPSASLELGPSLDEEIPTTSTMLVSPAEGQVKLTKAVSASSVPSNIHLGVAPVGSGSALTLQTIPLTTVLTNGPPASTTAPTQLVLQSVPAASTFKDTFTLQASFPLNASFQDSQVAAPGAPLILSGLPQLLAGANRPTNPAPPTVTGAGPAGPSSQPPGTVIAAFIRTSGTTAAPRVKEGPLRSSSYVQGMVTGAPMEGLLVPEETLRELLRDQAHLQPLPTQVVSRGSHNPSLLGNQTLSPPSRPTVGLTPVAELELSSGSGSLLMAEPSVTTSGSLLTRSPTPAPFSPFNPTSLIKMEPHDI
# Summary of the method: as §1
# [6] = biological target: T3, ELK4 (Homo sapiens, UniProt P28324-2 1-405); conditions: protein: recombinant; tags: N-terminal GST; dsDNA, one strand shown
# T3 sequence: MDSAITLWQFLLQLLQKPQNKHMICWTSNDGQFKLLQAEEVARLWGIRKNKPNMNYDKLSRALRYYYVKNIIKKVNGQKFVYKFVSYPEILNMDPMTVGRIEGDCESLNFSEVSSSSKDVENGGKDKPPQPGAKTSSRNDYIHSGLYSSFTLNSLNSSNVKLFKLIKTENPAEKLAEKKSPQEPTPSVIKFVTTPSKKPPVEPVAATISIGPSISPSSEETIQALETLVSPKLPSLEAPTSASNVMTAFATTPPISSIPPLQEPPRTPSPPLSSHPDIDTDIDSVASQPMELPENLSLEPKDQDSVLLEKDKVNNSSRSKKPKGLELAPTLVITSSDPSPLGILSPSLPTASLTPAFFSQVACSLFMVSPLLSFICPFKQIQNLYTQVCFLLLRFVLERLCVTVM
# Summary of the method: as §1
# [7] = biological target: T4, ETV2 (Homo sapiens, UniProt O00321 1-342); conditions: protein: recombinant; tags: N-terminal GST; dsDNA, one strand shown
# T4 sequence: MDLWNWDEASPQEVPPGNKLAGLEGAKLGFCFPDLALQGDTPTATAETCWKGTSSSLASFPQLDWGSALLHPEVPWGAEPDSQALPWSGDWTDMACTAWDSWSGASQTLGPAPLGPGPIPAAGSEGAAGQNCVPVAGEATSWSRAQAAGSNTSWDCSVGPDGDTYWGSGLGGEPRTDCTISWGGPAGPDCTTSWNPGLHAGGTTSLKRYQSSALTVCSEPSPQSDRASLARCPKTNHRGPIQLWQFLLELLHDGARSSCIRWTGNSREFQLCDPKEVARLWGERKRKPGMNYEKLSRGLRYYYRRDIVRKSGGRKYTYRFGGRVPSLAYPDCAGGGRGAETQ
# Summary of the method: as §1
# [8] = biological target: T5, ELF3 (Homo sapiens, UniProt P78545 1-371); conditions: protein: recombinant; tags: N-terminal GST; dsDNA, one strand shown
# T5 sequence: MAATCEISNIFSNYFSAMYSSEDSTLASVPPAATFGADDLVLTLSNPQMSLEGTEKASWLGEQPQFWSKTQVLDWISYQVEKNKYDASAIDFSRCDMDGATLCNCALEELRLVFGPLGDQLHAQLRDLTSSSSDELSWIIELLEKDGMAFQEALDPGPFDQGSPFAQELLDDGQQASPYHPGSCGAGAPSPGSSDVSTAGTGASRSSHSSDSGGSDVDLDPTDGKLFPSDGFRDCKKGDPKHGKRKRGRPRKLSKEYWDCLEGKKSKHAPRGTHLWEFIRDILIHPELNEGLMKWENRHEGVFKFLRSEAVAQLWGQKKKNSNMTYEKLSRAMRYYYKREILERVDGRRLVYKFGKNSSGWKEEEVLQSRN
# Summary of the method: as §1
# [9] = biological target: CRX (Homo sapiens, UniProt O43186 1-299); conditions: protein: recombinant; tags: N-terminal GST; dsDNA, one strand shown
# Sequence of CRX (O43186 whole entry): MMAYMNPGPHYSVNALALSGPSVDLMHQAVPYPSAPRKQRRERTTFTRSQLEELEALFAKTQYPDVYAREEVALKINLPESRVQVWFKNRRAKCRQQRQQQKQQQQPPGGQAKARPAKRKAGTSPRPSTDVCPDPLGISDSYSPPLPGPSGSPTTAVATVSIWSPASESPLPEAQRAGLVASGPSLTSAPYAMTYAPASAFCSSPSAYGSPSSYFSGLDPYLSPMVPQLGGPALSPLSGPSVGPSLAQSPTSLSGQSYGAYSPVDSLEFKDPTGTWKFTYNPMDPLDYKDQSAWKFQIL
# Summary of the method: as §1
# [10] = biological target: ETV1 (Homo sapiens, UniProt P50549 1-477); conditions: protein: recombinant; tags: N-terminal GST; dsDNA, one strand shown
# Sequence of ETV1 (P50549 whole entry): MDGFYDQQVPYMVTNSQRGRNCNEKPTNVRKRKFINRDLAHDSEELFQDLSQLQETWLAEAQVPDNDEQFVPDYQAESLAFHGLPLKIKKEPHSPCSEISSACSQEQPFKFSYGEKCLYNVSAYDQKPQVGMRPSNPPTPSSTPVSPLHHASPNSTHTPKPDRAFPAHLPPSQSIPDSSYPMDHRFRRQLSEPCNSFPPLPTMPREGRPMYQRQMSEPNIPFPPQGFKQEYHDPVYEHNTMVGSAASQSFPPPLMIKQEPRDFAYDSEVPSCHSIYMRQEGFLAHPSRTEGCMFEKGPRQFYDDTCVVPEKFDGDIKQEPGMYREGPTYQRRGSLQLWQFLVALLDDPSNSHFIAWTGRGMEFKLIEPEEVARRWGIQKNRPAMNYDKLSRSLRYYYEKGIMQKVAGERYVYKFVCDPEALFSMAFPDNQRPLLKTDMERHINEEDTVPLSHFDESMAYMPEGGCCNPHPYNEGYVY
# Summary of the method: as §1
# [11] = biological target: T6, ERF (Homo sapiens, UniProt P50548 1-548); conditions: protein: recombinant; tags: N-terminal GST; dsDNA, one strand shown
# T6 sequence: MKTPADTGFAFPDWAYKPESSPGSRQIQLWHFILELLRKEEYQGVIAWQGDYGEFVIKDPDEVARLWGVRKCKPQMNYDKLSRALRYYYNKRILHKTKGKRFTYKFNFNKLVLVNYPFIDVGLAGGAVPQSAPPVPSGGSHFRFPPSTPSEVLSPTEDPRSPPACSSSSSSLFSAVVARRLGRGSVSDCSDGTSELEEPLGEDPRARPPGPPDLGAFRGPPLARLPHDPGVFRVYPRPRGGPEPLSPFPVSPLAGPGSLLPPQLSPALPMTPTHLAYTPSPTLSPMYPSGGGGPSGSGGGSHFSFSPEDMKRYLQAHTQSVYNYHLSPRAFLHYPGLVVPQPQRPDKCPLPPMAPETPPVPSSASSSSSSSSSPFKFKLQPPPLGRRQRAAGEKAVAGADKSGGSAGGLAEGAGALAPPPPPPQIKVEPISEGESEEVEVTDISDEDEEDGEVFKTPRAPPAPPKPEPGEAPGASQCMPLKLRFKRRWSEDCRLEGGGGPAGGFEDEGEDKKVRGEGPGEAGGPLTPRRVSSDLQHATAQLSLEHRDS
# Summary of the method: as §1
# [12] = biological target: T7, ETV3L (Homo sapiens, UniProt Q6ZN32 1-361); conditions: protein: recombinant; tags: N-terminal GST; dsDNA, one strand shown
# T7 sequence: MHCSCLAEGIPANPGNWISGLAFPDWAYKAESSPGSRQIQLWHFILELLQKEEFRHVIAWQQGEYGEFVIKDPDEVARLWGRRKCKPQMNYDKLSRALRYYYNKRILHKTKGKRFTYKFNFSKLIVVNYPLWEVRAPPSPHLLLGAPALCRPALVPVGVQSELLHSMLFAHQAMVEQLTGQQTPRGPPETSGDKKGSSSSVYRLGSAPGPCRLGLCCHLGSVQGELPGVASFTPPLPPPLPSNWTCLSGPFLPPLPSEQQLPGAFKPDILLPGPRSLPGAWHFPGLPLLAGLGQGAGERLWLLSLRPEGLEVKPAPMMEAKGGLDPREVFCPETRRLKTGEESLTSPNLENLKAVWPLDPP
# Summary of the method: as §1
# [13] = biological target: T8, ETS2 (Homo sapiens, UniProt P15036 1-469); conditions: protein: recombinant; tags: N-terminal GST; dsDNA, one strand shown
# T8 sequence: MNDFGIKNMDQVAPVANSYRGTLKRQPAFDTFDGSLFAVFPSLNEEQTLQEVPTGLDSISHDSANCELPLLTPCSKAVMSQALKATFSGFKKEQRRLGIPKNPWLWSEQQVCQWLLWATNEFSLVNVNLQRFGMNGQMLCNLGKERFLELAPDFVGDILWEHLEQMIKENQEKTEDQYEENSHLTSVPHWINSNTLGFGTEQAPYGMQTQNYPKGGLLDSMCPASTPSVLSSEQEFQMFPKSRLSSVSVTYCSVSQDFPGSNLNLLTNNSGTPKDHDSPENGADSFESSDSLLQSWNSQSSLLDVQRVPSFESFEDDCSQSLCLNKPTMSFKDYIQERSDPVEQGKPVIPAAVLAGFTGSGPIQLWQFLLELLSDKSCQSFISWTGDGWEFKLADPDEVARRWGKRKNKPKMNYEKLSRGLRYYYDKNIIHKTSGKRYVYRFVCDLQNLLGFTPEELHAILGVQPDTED
# Summary of the method: as §1
# [14] = biological target: T9, SPDEF (Homo sapiens, UniProt O95238 1-335); conditions: protein: recombinant; tags: N-terminal GST; dsDNA, one strand shown
# T9 sequence: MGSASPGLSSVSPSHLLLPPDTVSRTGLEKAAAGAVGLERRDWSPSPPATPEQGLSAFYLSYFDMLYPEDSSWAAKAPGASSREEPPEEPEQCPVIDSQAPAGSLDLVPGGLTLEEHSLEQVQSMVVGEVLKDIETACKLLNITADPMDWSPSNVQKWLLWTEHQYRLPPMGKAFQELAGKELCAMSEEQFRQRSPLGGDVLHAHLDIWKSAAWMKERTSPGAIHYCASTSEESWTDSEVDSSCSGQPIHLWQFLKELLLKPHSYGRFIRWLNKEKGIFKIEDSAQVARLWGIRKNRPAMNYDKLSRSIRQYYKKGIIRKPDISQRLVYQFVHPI
# Summary of the method: as §1
# [15] = biological target: T10, ETV7 (Homo sapiens, UniProt Q9Y603 1-341); conditions: protein: recombinant; tags: N-terminal GST; dsDNA, one strand shown
# T10 sequence: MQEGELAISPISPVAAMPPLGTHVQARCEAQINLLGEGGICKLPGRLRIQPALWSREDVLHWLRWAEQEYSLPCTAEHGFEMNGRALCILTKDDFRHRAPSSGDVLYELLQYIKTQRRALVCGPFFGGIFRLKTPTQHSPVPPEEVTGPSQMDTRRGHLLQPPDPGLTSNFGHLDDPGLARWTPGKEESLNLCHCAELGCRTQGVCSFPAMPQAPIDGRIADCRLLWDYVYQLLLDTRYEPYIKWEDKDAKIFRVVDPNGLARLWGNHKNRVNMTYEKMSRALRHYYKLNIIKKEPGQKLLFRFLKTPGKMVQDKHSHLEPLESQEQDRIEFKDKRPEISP
# Summary of the method: as §1
# [16] = biological target: T11, ELF5 (Homo sapiens, UniProt Q9UKW6-2 1-255); conditions: protein: recombinant; tags: N-terminal GST; dsDNA, one strand shown
# T11 sequence: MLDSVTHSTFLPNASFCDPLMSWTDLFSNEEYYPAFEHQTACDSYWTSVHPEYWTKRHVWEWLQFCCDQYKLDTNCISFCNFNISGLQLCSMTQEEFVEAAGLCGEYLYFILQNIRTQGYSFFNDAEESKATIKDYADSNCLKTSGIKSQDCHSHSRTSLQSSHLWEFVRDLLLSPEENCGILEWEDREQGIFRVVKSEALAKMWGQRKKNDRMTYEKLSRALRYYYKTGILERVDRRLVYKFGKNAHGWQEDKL
# Summary of the method: as §1
# [17] = biological target: T12, ETV3 (Homo sapiens, UniProt P41162-2 1-143); conditions: protein: recombinant; tags: N-terminal GST; dsDNA, one strand shown
# T12 sequence: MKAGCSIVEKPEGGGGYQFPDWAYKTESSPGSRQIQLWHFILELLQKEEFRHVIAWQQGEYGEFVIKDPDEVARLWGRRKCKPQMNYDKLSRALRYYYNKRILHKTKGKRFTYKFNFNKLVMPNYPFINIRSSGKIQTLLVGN
# Summary of the method: as §1
# [18] = biological target: ETV6 (Homo sapiens, UniProt P41212 1-452); conditions: protein: recombinant; tags: N-terminal GST; dsDNA, one strand shown
# Sequence of ETV6 (P41212 whole entry): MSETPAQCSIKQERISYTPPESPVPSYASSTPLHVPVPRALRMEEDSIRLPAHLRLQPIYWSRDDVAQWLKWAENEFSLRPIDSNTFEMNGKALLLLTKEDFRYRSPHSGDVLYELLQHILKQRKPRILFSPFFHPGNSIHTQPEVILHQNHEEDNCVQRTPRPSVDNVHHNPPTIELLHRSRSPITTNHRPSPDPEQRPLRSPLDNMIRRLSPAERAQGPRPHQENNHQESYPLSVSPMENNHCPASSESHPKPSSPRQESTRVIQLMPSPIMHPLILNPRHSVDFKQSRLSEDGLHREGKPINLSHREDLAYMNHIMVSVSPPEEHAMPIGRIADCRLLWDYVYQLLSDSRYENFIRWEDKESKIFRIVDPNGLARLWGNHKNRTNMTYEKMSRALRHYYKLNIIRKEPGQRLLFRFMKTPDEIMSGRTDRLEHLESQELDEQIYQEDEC
# Summary of the method: as §1
sequence,measurement,setting,value
TATTGG,binding signal,[1],"1.14 fold enrichment (6-mer frequency, TF over GST control)"
same,binding signal,[2],"1.19 fold enrichment (6-mer frequency, TF over GST control)"
same,binding signal,[3],"1.2 fold enrichment (6-mer frequency, TF over GST control)"
same,binding signal,[4],"1.19 fold enrichment (6-mer frequency, TF over GST control)"
same,binding signal,[5],"1.21 fold enrichment (6-mer frequency, TF over GST control)"
same,binding signal,[6],"1.28 fold enrichment (6-mer frequency, TF over GST control)"
same,binding signal,[7],"1.14 fold enrichment (6-mer frequency, TF over GST control)"
same,binding signal,[8],"1.24 fold enrichment (6-mer frequency, TF over GST control)"
same,binding signal,[9],"1.4 fold enrichment (6-mer frequency, TF over GST control)"
same,binding signal,[10],"1.13 fold enrichment (6-mer frequency, TF over GST control)"
same,binding signal,[11],"1.2 fold enrichment (6-mer frequency, TF over GST control)"
same,binding signal,[12],"1.18 fold enrichment (6-mer frequency, TF over GST control)"
same,binding signal,[13],"1.23 fold enrichment (6-mer frequency, TF over GST control)"
same,binding signal,[14],"1.23 fold enrichment (6-mer frequency, TF over GST control)"
same,binding signal,[15],"1.19 fold enrichment (6-mer frequency, TF over GST control)"
same,binding signal,[16],"1.1 fold enrichment (6-mer frequency, TF over GST control)"
same,binding signal,[17],"1.17 fold enrichment (6-mer frequency, TF over GST control)"
same,binding signal,[18],"1.21 fold enrichment (6-mer frequency, TF over GST control)"
